Source: PubChem (National Center for Advancing Translational Sciences (NCATS))
The list is not random: actives were taken first. Their share in the collection is about 8.7%.
VACV mCherry inh: inhibitors of vaccinia virus infection (mCherry reporter signal); hit rate 0.63% among 310,000; AID 720579; Potency, µM (top dose mostly 36.5 µM), for inactives: at the highest dose activity change, negative = inhibition, actives largely listed as inhibitors; Vaccinia virus mCherry reporter infection, fluorescence; calls by dose curve; tested in A549 cells; note: nearly all actives have a fitted effect of over 35% in size
Pf growth 96h: P. falciparum growth inhibition at 96 hours; P. falciparum luciferase reporter growth, 96 h; Potency, µM (highest dose often 28.7 µM), for inactives: at the highest dose activity change, negative = inhibition, actives largely listed as inhibitors; hit rate 6.9% among 320,000; AID 504834
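Plates of compound plus infected erythrocytes (2% hematocrit, 0.05% parasitemia final) incubate 96 hours, 37 C, 5% CO2. Detection reagent added; reduced luminescence from the parasites' luciferase reporter flags inhibition.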
AMA1 RON2 block: disrupts binding of P. falciparum AMA1 to RON2 | AlphaScreen AMA1-biotinylated RON2 peptide binding | Potency, µM (doses to about 58.2 µM), without a hit: at the highest dose activity change, negative = inhibition, usual class: inhibitors | hit rate 0.2% among 360,000 | AID 720542;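 note: 0% = vehicle wells and -100% = peptide control; nearly all actives have a fitted effect of over 45% in size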
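AMA1 (3D7) with his tag at 25 nM final met compounds first, then biotinylated RON2 peptide at 25 nM; detection used donor plus acceptor beads, 10 µg/mL apiece, read by AlphaScreen after 30 min at room temperature.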
Pf growth 48h: inhibits P. falciparum growth in the first generation, 48 h; AID 504832; Potency, µM (doses to about 28.7 µM), for the others: at the top dose activity change, negative = inhibition, most hits filed as inhibitors; hit rate 5.9% among 310,000; P. falciparum luciferase growth in erythrocytes, 48 h
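Luciferase-expressing parasites in RBCs, 2% Hct / 0.1% parasitemia final; RPMI 1640 + 0.5% Albumax; 37 C, 5% CO2, one generation; luminescence read-out, lower signal = inhibition.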
VACV Venus inh: inhibitors of vaccinia virus (Venus reporter). hit rate 0.46% among 330,000. Potency, µM (highest dose often 36.5 µM), inactives show at the top dose activity change, negative = inhibition, actives largely listed as inhibitors. Vaccinia virus Venus reporter expression, fluorescence; calls by dose curve; tested in A549 cells; note: nearly all actives have a fitted effect of over 30% in size
Numbers without * were called inactive; i = inactive; ? = inconclusive; . = no result given; [ ] = another dose, or the depositor's remark. Unless noted, calls come from the whole dose curve; as a rule, active = well fitted curve in the direction sought with a large enough effect; inconclusive = small, poorly fitted or top-dose-only effect, or another doubt; inactive = no such curve, though single readings can be large; an effect the other way counts as inactive or inconclusive. Unless noted, % is set by controls: 0 for no effect and ±100 for the full control effect; potency is the fitted concentration of half-maximal effect.

SMILES	VACV mCherry inh	Pf growth 96h	AMA1 RON2 block	Pf growth 48h	VACV Venus inh
CCc1ccccc1NC(=O)c1ccc(CN2C(=O)CCn3nc(C)cc32)cc1	6%	.	.	.	6%
COc1cc(NC(=O)c2ccc(C)cc2C)ccc1NC(=O)c1cccs1	-6%	70%	-5%	16%	-15%
OC(CNCc1ccco1)Cn1c2ccc(Br)cc2c2cc(Br)ccc21 (stereo not given)	-18%	0.29µM*	-1%	.	-17%
CC1CCC2(CC1)NC(=O)N(CC(=O)Nc1cc(S(=O)(=O)N3CCCC3)ccc1Cl)C2=O (stereo not given)	-8%	.	26%	.	-14%
CCc1cc(C(=O)OC)c(NC(=O)CN2CCN(C(=O)c3ccco3)CC2)s1	i	?	6%	1.7µM*	-9%
CCOC(=O)c1cc(-c2nnc(SCC(=O)Nc3ccc(F)cc3)o2)c(C)nc1C	.	12µM*	4%	.	-17%
CCC(Cc1ccccc1)NS(=O)(=O)c1ccc2c(c1)NC(=O)C(C)S2 (stereo not given)	-5%[7.34 µM]	15µM*	2%	-32%	-8%[7.34 µM]
CCOc1ccc(CNC(=O)c2sc3nc(C)cc(C)c3c2-n2cccc2)cc1	-6%	.	.	.	-2%
Cc1oc(-c2ccccc2F)nc1CS(=O)(=O)CC(=O)NCCCN1CCc2ccccc2C1	-13%	8.3µM*	-9%	?	-13%
Cc1cc2c3c(c1)C1(C(=O)N3C(C)(C)CC2C)C(C#N)=C(N)Oc2n[nH]c(C)c21 (stereo not given)	.	.	-8%	12µM*	.
CCCNc1ccc(-c2nc(-c3ccncc3)no2)cc1[N+](=O)[O-]	-6%	.	.	.	-3%
Cc1ccc(-n2ncc(C(=O)NCC3CCN(C4CCCC4)C3)c2C2CCN(C(=O)OC(C)(C)C)CC2)cc1C (stereo not given)	-13%	2.3µM*	-7%	13µM*	-23%
Cc1ccc(Cl)cc1-n1ncc2c(NCCC3=CCCCC3)ncnc21	-13%	.	.	.	-17%
Cc1oc(-c2cccc(Cl)c2)nc1CN1CCC(C(=O)NCc2ccc(F)cc2)CC1	-16%	.	.	.	-9%
O=[N+]([O-])c1ccc(N/N=C2\CC3CC=CC23)c([N+](=O)[O-])c1 (stereo not given)	-1%	25%	14µM*	25%	2%
O=C(O)c1cccc(NC2=C(n3nnc4ccccc43)C(=O)c3ccccc3C2=O)c1	.	1.9µM*	-6%	5.2µM*	.
Cc1ccc(-c2nc(=S)c3c(n2Cc2ccco2)CC(C)(C)OC3)cc1	.	8.3µM*	43%	?	.
COc1ccc(NC(=O)COc2ccc(/C=N/n3c(C)nnc3C)cc2OC)cc1	.	12µM*	-2%	.	-5%
CN(C)c1ccc(-c2cc(NCc3ccccc3)ncn2)cc1	-9%	.	.	.	-7%
COc1cccc(Oc2cncnc2-c2ccc(OC)cc2O)c1	-17%	80%	-26%	5.2µM*	-9%
O=C(NCc1ccc(F)cc1)C1CCN(S(=O)(=O)c2ccc(Cl)cc2)CC1	-23%	-23%	12%	3.7µM*	-23%
COc1ccccc1-n1ccnc1SCC(=O)NCC1CCCO1 (stereo not given)	.	?	16%	20%	.
CC(C)(C)OC(=O)NCCCCCNC(=O)c1[nH]cnc1C(=O)N[C@@H](Cc1ccccc1)C(=O)OCc1ccccc1	i	12µM*	126%	8.3µM*	-12%
CCOc1ccc(-c2nnc(SCC(=O)NC3CCCC3)nc2-c2ccc(OCC)c(OC)c2)cc1OC	-21%	.	.	.	-19%
CCC1(C2CCN(C(=O)c3ccc4ccccc4c3)CC2)NC(=O)N(CCc2scnc2C)C1=O (stereo not given)	-10%	.	.	.	-3%
SMILES	VACV mCherry inh	Pf growth 96h	AMA1 RON2 block	Pf growth 48h	VACV Venus inh
COc1ccc(Cc2nnc(NC(=O)c3c(-c4ccccc4)noc3C)s2)cc1OC	.	10µM*	.	?	.
COc1cccc2c(=O)c(SC(F)(F)C(F)C(F)(F)F)c(C)[nH]c12 (stereo not given)	.	3.7µM*	4%	6.6µM*	.
O=C(NCCOCCO)C(=O)Nc1c2c(nn1-c1ccc(F)cc1)CSC2	-9%	.	.	.	-14%
Cn1c(/C(C#N)=C/C2CC=CCC2)nc2ccccc21 (stereo not given)	-2%	.	-3%	?	-15%
CCOC(=O)[C@H]1[C@H]2COc3ccc(OC)cc3[C@@H]2N2C(=O)CN(CCc3c[nH]c4ccccc34)C(=O)[C@@]12C	-9%	?	-18%	13µM*	-5%
O=C(NCCc1ccccc1)c1c2c(nc3ccccc13)C(=O)N(C1CCCCC1)C2	i	.	.	.	-3%
CCOC(=O)c1ccc(NC(=O)c2csnn2)cc1	-3%	.	.	.	7%
Brc1ccccc1C1=Nn2c(nnc2-c2ccccc2)SC1	-16%	8.3µM*	-4%	?	-13%
CC(C)(C)c1ccc(C(=O)NCCc2csc(-c3ccc(Cl)cc3)n2)cc1	-17%	.	.	.	1%
Cc1ccc(-c2ccc(/C=N/NC(=O)c3ccccc3O)o2)cc1	.	0.83µM*	.	0.59µM*	.
O=C(Nc1cccc(C(F)(F)F)c1)Nc1ccc(N2CCCC2)c(S(=O)(=O)Nc2ccccc2Cl)c1	11µM*	?	-20%	?	11µM*
CCCCCC(=O)N1c2ccccc2C(C)(c2ccccc2)CC1(C)C (stereo not given)	-8%	.	.	.	1%
CCOc1cc(N2CCOCC2)c(OCC)cc1NCC(=O)N1CCN(Cc2ccccc2)CC1	?	5.9µM*	?	?	-11%
COc1ccc(CN2CCOCCOCCOCCOCCOCC2)cc1	-6%	15%	1%	12%	-13%
CCn1c(CNC(=O)c2cc(OC)c(OC)c(OC)c2)cc2ccccc21	i	?	-6%	9.3µM*	-6%
COc1ccc(NC(=O)CC2C(=O)N(c3ccccc3)C(=O)N2Cc2cccnc2)cc1 (stereo not given)	-3%	.	.	.	-5%
CCN1CCN(S(=O)(=O)c2ccc(Cl)c(C(=O)Nc3cc(Cl)ccc3N3CCOCC3)c2)CC1	-8%	13µM*	-12%	?	?
S=C(NCc1ccc(Cl)cc1)Nc1ccccc1	i	-7%	-20%	0%	-12%
COCCn1nnnc1C(C(C)C)N(Cc1ccccc1)Cc1cc2cc(OC)ccc2[nH]c1=O (stereo not given)	.	222%[5.75 µM]	-7%	8.3µM*	-23%
C/C(Cn1nnc([N+](=O)[O-])n1)=N\NC(=O)c1ccccc1Cl	?	9.3µM*	55%	7.4µM*	?
O=C(Nc1ccccc1N1CCCCC1)c1cccc([N+](=O)[O-])c1	-17%	?	-25%	-9%	-6%
